# Hits are enriched below; roughly 7% of the tested compounds scored in any of these assays.
# ATXN viability = viability counter-screen for ATXN expression inhibitors. S2 cells (HEK-293 line with an ATXN2-luciferase reporter) viability, CellTiter-Fluor protease fluorescence, 24 h. Potency, µM (top dose mostly 56.7 µM), hits mostly cytotoxic. 0.49% of 400,000 active. AID 651635; note: potency is the fitted concentration of half-maximal effect; nearly all actives have a fitted effect of over 40% in size
# IL1B secr inh = inhibitors of inflammasome signaling (IL-1 beta secretion); THP-1 LPS/ATP IL-1B secretion, AlphaLISA, 16 h; hits give low values; activity change, % at 57.5 µM; 4.7% of 360,000 active; AID 743279; in the data active = activity change below about -50%; inconclusive = mostly about -30% to -49%; note: % is set by controls: 0 for no effect and ±100 for the full control effect
#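 Secreted IL-1B measured by AlphaLISA bead assay after 16 h compound exposure of THP-1 cells; compounds (final up to 57.5 uM) added 1 h before LPS (250 ng/mL) and ATP (1.25 mM) stimulation; lower signal means less secretion.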
# DRD3 agonist = D3 dopamine receptor (human) agonism | max activation, % | P35462 | D3R DiscoveRx beta-arrestin cells, luminescence, 90 min | 0.58% of 410,000 active; in the data active = max activation above about 30%; note: 0% is about no effect
# Target sequence (P35462 whole entry, looked up): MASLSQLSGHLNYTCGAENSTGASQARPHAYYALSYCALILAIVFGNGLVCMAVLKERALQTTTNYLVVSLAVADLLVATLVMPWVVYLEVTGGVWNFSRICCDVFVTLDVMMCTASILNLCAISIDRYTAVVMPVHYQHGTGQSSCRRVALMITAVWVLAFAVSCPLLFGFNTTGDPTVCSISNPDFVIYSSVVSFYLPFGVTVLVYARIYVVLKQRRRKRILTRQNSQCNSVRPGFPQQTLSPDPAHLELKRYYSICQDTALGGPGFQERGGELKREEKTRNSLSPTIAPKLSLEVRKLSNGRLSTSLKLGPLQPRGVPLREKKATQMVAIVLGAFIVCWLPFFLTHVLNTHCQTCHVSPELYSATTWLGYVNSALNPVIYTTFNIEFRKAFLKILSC
#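 Agonist mode: compounds and dopamine controls were applied to plated cells for 90 min at 37 degrees C after an overnight attachment at 1500 cells/well. Luminescent read-out followed 30 - 60 minutes at room temperature with DiscoveRx detection reagent.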
# Integrin act MD = integrin-mediated muscular dystrophy alleviation activation. AID 624291. Potency, µM (top dose mostly 38.3 µM), inactives show top-dose activation, actives largely listed as activators. alpha7betagal myoblasts, beta-gal FDG fluorescence, 48 h. 0.064% of 350,000 active;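 note: potency is the fitted concentration of half-maximal effect; 100% = response of the positive control SU9516; nearly all actives have a fitted effect of over 60% in size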
#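 Alpha7betagal+/- myoblasts (passage 13) were plated 16-24 hr, then exposed to compounds (1:260 dilution of DMSO stock) for 48 hours at 37C. After MPER lysis, β-galactosidase reporter activity was read as FDG fluorescence (ex 480/em 540) after 30 minutes.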
# ATXN2 expr inh = inhibitors of ATXN2 expression; HEK-293 ATXN2-luciferase reporter, luminescence, 24 h; Potency, µM (titrated, usually from 57 µM), without a hit: at the highest dose activity change, negative = inhibition, actives largely listed as inhibitors; AID 1745845; 0.72% of 360,000 active; note: potency is the fitted concentration of half-maximal effect; % is set by controls: 0 for no effect and ±100 for the full control effect; nearly all actives have a fitted effect of over 55% in size
#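 qHTS (up to 57 uM final) was run with 24 h compound exposure of reporter cells at 37 °C. Each well was multiplexed: SteadyGlo luminescence measured ATXN2-luciferase expression after a fluorogenic Gly-Phe-AFC viability readout (25 uM final).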
# DRD3 antagonist = D3 dopamine receptor (human) antagonism. P35462. 2.5% of 360,000 active. max response, negative = inhibition, %. AID 652054. D3R cells, DiscoveRx beta-arrestin luminescence, antagonist mode; hits give low values; in the data active = max response below about -50%; inconclusive = no clear call, values can overlap the other calls; note: % is set by controls: 0 for no effect and ±100 for the full control effect
#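 Cells expressing the human receptor were seeded at 1500 cells/well, incubated overnight at 37 degrees C in 5% CO2, then exposed to library compounds with dopamine controls for 90 minutes at 37 degrees C before luminescent detection.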
# SK-N-SH 3D tox = kills SK-N-SH neuroblastoma spheroids in orthogonal 3D test; Potency, µM (highest dose often 30.7 µM), usual class: inhibitors; SK-N-SH 3D spheroid viability, PI/Hoechst imaging, 72 h; shares compounds with ATXN2 expr inh; 70% of 65 active
# SJ-GBM2 3D tox = reduced viability of SJ-GBM2 3D spheroids, orthogonal test; Potency, µM (doses to about 30.7 µM), most hits filed as inhibitors; SJ-GBM2 3D spheroid viability, PI/Hoechst imaging, 72 h; shares compounds with ATXN2 expr inh; 80% of 65 active; AID 1347136
# Daoy spheroid = reduced viability of Daoy 3D spheroids, orthogonal test; AID 1347137; Potency, µM (doses to about 30.7 µM), actives largely listed as inhibitors; 50% of 65 active; Daoy 3D spheroid viability, PI/Hoechst imaging, 72 h; shares compounds with ATXN2 expr inh
# TC32 3D casp = TC32 spheroid caspase-3/7 activation, orthogonal screen. shares compounds with ATXN2 expr inh. TC32 3D spheroids, caspase-3/7 fluorescence imaging, 24 h. Potency, µM (top dose mostly 30.7 µM), most hits filed as inhibitors. 30% of 65 active
# TC32 spheroid = TC32 3D spheroid viability loss | shares compounds with ATXN2 expr inh | Potency, µM (highest dose often 30.7 µM), most hits filed as inhibitors | 60% of 65 active | AID 1347139 | TC32 3D spheroid viability, PI/Hoechst imaging, 72 h
# MG63 spheroid = kills MG-63 (6-TG R) spheroids in orthogonal 3D test. shares compounds with ATXN2 expr inh. MG-63 (6-TG R) 3D spheroid viability, PI/Hoechst imaging, 72 h. Potency, µM (doses to about 30.7 µM), actives largely listed as inhibitors. 50% of 65 active
# RD 3D tox = reduced viability of RD 3D spheroids, orthogonal test | 50% of 65 active | RD rhabdomyosarcoma 3D spheroid viability, PI/Hoechst imaging, 72 h | shares compounds with ATXN2 expr inh | Potency, µM (highest dose often 30.7 µM), hits mostly inhibitors | AID 1347141
# * = called active by the depositor; i = inactive; ? = inconclusive; . = not tested or not shown. Unless noted, calls come from the whole dose curve; as a rule, active = well fitted curve in the direction sought with a large enough effect; inconclusive = small, poorly fitted or top-dose-only effect, or another doubt; inactive = no such curve, though single readings can be large; an effect the other way counts as inactive or inconclusive.
SMILES,ATXN viability,IL1B secr inh,DRD3 agonist,Integrin act MD,ATXN2 expr inh,DRD3 antagonist,SK-N-SH 3D tox,SJ-GBM2 3D tox,Daoy spheroid,TC32 3D casp,TC32 spheroid,MG63 spheroid,RD 3D tox
Cc1ccc(-c2ncn(-c3ccc(Nc4nccc(-c5cccc(N6CCOCC6)c5)n4)cc3)n2)cn1,.,.,.,.,4.9µM*,.,0.91µM*,1.6µM*,.,i,i,i,?
O=C1C(Cl)=C(NCCN2CCOCC2)C(=O)c2ncccc21,.,.,.,.,9.7µM*,.,3.2µM*,4.6µM*,6.4µM*,i,11µM*,5.1µM*,11µM*
Cn1cc(CNCC2CCN(c3ncc(C(=O)NO)cn3)CC2)c2ccccc21,.,.,.,.,61%,.,0.02µM*,0.026µM*,0.18µM*,?,0.064µM*,0.72µM*,0.32µM*
COc1ccccc1N1CCN(CC(=O)Nc2cccc(F)c2)CC1,?,18,-25,4%,-5%,0,.,.,.,.,.,.,.
Cc1cc(Br)ccc1N=C1C(=O)Nc2ccccc21,i,29,-1,4%,.,-7,.,.,.,.,.,.,.
Cc1cccc(OCCCC(=O)NNC(=O)c2ccccn2)c1,i,89,1,-31%,.,-1,.,.,.,.,.,.,.
CC(=O)O[C@H]1C(=O)[C@@]2(C)[C@H]([C@H](OC(=O)c3ccccc3)[C@]3(O)C[C@H](OC(=O)[C@H](O)[C@@H](NC(=O)c4ccccc4)c4ccccc4)C(C)=C1C3(C)C)[C@]1(OC(C)=O)CO[C@@H]1C[C@@H]2O,?,-8,10,.,-24%,2,0.14µM*,0.01µM*,0.14µM*,?,0.014µM*,?,0.057µM*
CC1(C)CC(=O)C2=C(C1)N1C(=C(C#N)C2c2ccc(Cl)cc2)N=C(N)c2ccccc21 (centres undefined),.,?,-4,10%,?,-4,.,.,.,.,.,.,.
COc1cccc2c1C(=O)c1c(O)c3c(c(O)c1C2=O)C[C@@](O)(C(=O)CO)C[C@@H]3O[C@H]1C[C@H](N)[C@H](O)[C@H](C)O1,4µM*,-107*,-7,.,0.32µM*,-15,0.18µM*,0.29µM*,2.9µM*,1µM*,0.32µM*,4.1µM*,2.6µM*
CC(=O)O[C@@]12CO[C@H]1C[C@H](O)[C@@]1(C)C(=O)[C@H](O)C3=C(C)[C@@H](OC(=O)C(O)[C@@H](NC(=O)OC(C)(C)C)c4ccccc4)C[C@@](O)([C@@H](OC(=O)c4ccccc4)[C@@H]21)C3(C)C (some centres undefined),.,.,.,.,?,.,0.026µM*,0.0046µM*,2.6µM*,i,?,8.1µM*,?
CCN(CC)CCN(C(=O)c1ccc2ncsc2c1)c1nc2cc3c(cc2s1)OCO3,i,-15,-17,?,45%,-4,.,.,.,.,.,.,.
CC(C)(C)NC(=O)[C@H]1CN(Cc2cccnc2)CCN1C[C@@H](O)C[C@@H](Cc1ccccc1)C(=O)N[C@H]1c2ccccc2C[C@H]1O,.,.,.,.,?,.,i,i,i,i,i,i,i
Cc1ccc(C)c(NC(=O)C2CCCN2C(=O)NC2CCCCC2)c1 (centres undefined),i,48,-4,-10%,.,-8,.,.,.,.,.,.,.
CC[C@@H]1C=C(C)C[C@H](C)C[C@H](OC)[C@H]2O[C@@](O)(C(=O)C(=O)N3CCCC[C@@H]3C(=O)O[C@H](C(C)=C[C@@H]3CC[C@H](Cl)[C@H](OC)C3)[C@H](C)[C@@H](O)CC1=O)[C@H](C)C[C@H]2OC,.,.,.,.,?,.,16µM*,2.3µM*,1.4µM*,i,20µM*,3.6µM*,?
CCn1c(CNC(=O)c2ccc(Cl)cc2)nnc1SCC(=O)N1CCOCC1,i,0,0,23%,6%,11,.,.,.,.,.,.,.
COc1ccc(NC(=S)N2CCN(CCN3C(=O)c4cccc5cccc(c45)C3=O)CC2)cc1,?,28,-6,6%,?,-3,.,.,.,.,.,.,.
O=C(COC(=O)c1cc([N+](=O)[O-])ccc1N1CCOCC1)Nc1ccc(Cl)cc1,?,-1,-1,-22%,-22%,-5,.,.,.,.,.,.,.
COc1ccc(NC(=O)CN2CCCN(S(=O)(=O)c3ccc(F)cc3)CC2)cc1,i,-11,-18,20%,-22%,-6,.,.,.,.,.,.,.
O=C(CSc1nncn2c1cc1sccc12)Nc1ccc(Br)cc1F,.,.,-3,.,.,.,.,.,.,.,.,.,.
CCc1nc2c(OCC3CCCCC3)cccn2c1N(C)C(=O)c1ccc(OC)cc1,?,.,-18,.,-11%,?,.,.,.,.,.,.,.
CC(=O)OCC(=O)[C@@]12N=C(C)O[C@@H]1C[C@H]1[C@@H]3CCC4=CC(=O)C=C[C@]4(C)[C@H]3[C@@H](O)C[C@@]12C,i,.,-2,.,-6%,.,i,?,i,i,i,i,i
Nc1nc2c(ncn2COCCO)c(=O)[nH]1,i,15,-10,.,-3%,0,5.7µM*,5.1µM*,?,i,?,?,i
